Screening data as filed in PubChem BioAssay.
Cruzain noTriton: qHTS Assay for Promiscuous and Specific Inhibitors of Cruzain (without detergent). Cruzipain (Trypanosoma cruzi), P25779. purified cruzain, Z-FR-AMC fluorescence, no detergent. Potency, µM, hits mostly inhibitors. 200,000 tested, 2.3% active. AID 1476, 2009; further: nearly all actives have a fitted effect of over 40% in size
Target sequence (P25779 123-467 limits assumed): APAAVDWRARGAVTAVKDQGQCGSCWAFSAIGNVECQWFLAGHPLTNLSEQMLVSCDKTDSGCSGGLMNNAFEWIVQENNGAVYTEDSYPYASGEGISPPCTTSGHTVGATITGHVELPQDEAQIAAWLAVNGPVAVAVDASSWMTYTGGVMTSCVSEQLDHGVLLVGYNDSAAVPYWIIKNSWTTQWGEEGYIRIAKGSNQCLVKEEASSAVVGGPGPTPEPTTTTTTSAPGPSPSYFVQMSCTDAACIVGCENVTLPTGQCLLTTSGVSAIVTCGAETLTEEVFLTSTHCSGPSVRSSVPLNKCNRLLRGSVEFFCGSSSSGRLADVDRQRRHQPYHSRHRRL
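Detergent-free condition (0.00005% Triton X-100) in acetate buffer pH 5.5 with DTT. 1.5 nM enzyme and compound were pre-mixed 15 min, then 2 uM Z-FR-AMC substrate added; reaction progress from fluorescence change between first and third reads (60 s).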
Cruzain inh Det: qHTS Assay for Promiscuous and Specific Inhibitors of Cruzain (with detergent) | Cruzipain (Trypanosoma cruzi), P25779 | purified cruzain, Z-FR-AMC fluorescence, 0.01% Triton | Potency, µM, actives largely listed as inhibitors | 200,000 tested, 0.43% active; further: nearly all actives have a fitted effect of over 40% in size
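Purified cruzain (1.5 nM final) was preincubated with compounds for 15 min at room temperature in 100 mM sodium acetate pH 5.5, 5 mM DTT, 0.01% Triton X-100. Reaction started with 2 uM Z-FR-AMC; AMC fluorescence change over 60 s gave activity.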
Hits are given with their value. This is a sample that favours compounds with a hit; in the whole collection about 2.5% have one here. The call rests on the fitted dose curve; in most records, active means well fitted curve in the direction sought with a large enough effect; inconclusive means small, poorly fitted or top-dose-only effect, or another doubt; inactive means no such curve, though single readings can be large; an effect the other way counts as inactive or inconclusive.

What do the screens show for `O=[N+]([O-])c1ccc(N2N=C(c3ccco3)CC2c2ccccc2)cc1` (stereo unspecified)?
Cruzain noTriton: 12.6µM; Cruzain inh Det: inactive

Results for CCOc1ccc(NC(=O)c2ccc3[nH]c(C)c(C)c3c2)cc1 ?
Cruzain noTriton: inactive; Cruzain inh Det: inactive

Results for COc1ccc(/C=C/C=C2\N=C(SC)SC2=O)cc1 ?
Cruzain noTriton: inactive; Cruzain inh Det: inactive

How did CCCCCOc1ccc(/C=C/C(=O)Nc2sc(C)c(C)c2C(=O)OCC)cc1OC do in these assays?
Cruzain noTriton: inactive; Cruzain inh Det: inactive

How did CCCSc1nc2c(cnn2-c2ccc(C)c(C)c2)c(=O)[nH]1 do in these assays?
Cruzain noTriton: inactive; Cruzain inh Det: inactive

How did CCN(CC)C(=O)c1sc2nc(-c3cccs3)cc(-c3ccc(Cl)cc3)c2c1N do in these assays?
Cruzain noTriton: 31.6µM; Cruzain inh Det: inactive

How did CCOc1ccc(-c2cn3c(n2)sc2cc(C(=O)NCCCN(CC)CC)ccc23)cc1 do in these assays?
Cruzain noTriton: inactive; Cruzain inh Det: inactive

How did Cc1ccc(-n2nc(C)c3c(C(F)(F)F)cc(-c4cccnc4)nc32)cc1C do in these assays?
Cruzain noTriton: inactive; Cruzain inh Det: inactive

Results for CCn1c(C)c(C)c2cc(C(=O)Nc3cccc(Cl)c3)ccc21 ?
Cruzain noTriton: inconclusive; Cruzain inh Det: inactive

Results for COc1ccccc1N1CCN(C(=O)C2CCN(S(=O)(=O)c3cn(C)cn3)CC2)CC1 ?
Cruzain noTriton: inactive; Cruzain inh Det: inactive

What do the screens show for `O=C(CSc1nc(-c2ccccc2F)nc2nc[nH]c12)Nc1c(Cl)cc(Cl)cc1Cl`?
Cruzain noTriton: 6.3µM; Cruzain inh Det: inactive

How did CCOC(=O)c1c(C)[nH]c(C(=O)CSc2nnc(Nc3ccccc3F)s2)c1C do in these assays?
Cruzain noTriton: 13µM; Cruzain inh Det: inactive

Results for CCOC(=O)c1cc(-c2ccccc2)n(-c2cccc(C(=O)N(C)c3ccc(C)cc3)c2)c1C ?
Cruzain noTriton: inactive; Cruzain inh Det: inactive

What do the screens show for `CCOc1ccc(-n2c(SCC(=O)Nc3cc(OC)c([N+](=O)[O-])cc3C)nc3ccccc32)cc1`?
Cruzain noTriton: 7.9µM; Cruzain inh Det: inactive

Results for Cc1ccc2nc(/C(C#N)=C/c3ccc(-c4cccc([N+](=O)[O-])c4)o3)[nH]c2c1 ?
Cruzain noTriton: inconclusive; Cruzain inh Det: inactive

What do the screens show for `CC(C)Oc1ccc(Br)cc1/C=N\NC(N)=S`?
Cruzain noTriton: 0.032µM; Cruzain inh Det: 0.25µM

What do the screens show for `Cc1sc2nc(C3CC3)nc(N3CCN(S(=O)(=O)c4ccc(F)cc4)CC3)c2c1C`?
Cruzain noTriton: 16µM; Cruzain inh Det: inactive

What do the screens show for `CC(=O)N1CCCc2cc(S(=O)(=O)N3CCC(C(=O)NCc4ccc(N(C)C)cc4)CC3)ccc21`?
Cruzain noTriton: inactive; Cruzain inh Det: inactive

Results for CCOc1cc(C(=O)Nc2ccc3c(c2)n(C)c(=O)c(=O)n3C)cc(OCC)c1OCC ?
Cruzain noTriton: inactive; Cruzain inh Det: inactive

Results for CCc1ccc(OCc2cc(=O)n3c4c(sc3n2)CCCC4)cc1 ?
Cruzain noTriton: inactive; Cruzain inh Det: inactive

Results for CCCCn1c(=O)[nH]c(=O)c2c1nc(CN1C(=O)c3ccccc3S1(=O)=O)n2CCC ?
Cruzain noTriton: 25µM; Cruzain inh Det: inactive

What do the screens show for `N#C/C(=C\c1ccc(-c2cccc(C(F)(F)F)c2)o1)C(=O)Nn1cnnc1`?
Cruzain noTriton: inactive; Cruzain inh Det: inactive

What do the screens show for `Cc1cccc(NC(=O)C2CCN(S(=O)(=O)c3ccc4[nH]c5c(c4c3)CCCCC5)CC2)c1`?
Cruzain noTriton: 13µM; Cruzain inh Det: inactive

What do the screens show for `C=CCSc1nnc2c(n1)OC=Nc1ccc(Br)cc1-2`?
Cruzain noTriton: 25.1µM; Cruzain inh Det: inactive

Results for Cc1cccc(NC(=O)CSc2nc3c(c(=O)[nH]2)CN(Cc2ccc4c(c2)OCO4)CC3)c1C ?
Cruzain noTriton: inactive; Cruzain inh Det: inactive

What do the screens show for `CCCCN1C(=O)c2[nH]nc(-c3ccccc3O)c2C1c1ccc(C(C)(C)C)cc1` (stereo unspecified)?
Cruzain noTriton: inconclusive; Cruzain inh Det: inactive

Results for COc1ccccc1-n1c(/C=C/c2c(C)n(C)c3ccccc23)nc2ccccc2c1=O ?
Cruzain noTriton: inconclusive; Cruzain inh Det: inactive

What do the screens show for `CCC(C)Sc1nc2c(cnn2-c2ccccc2)c(=O)[nH]1` (stereo unspecified)?
Cruzain noTriton: inactive; Cruzain inh Det: inactive

How did O=S1(=O)c2ccccc2N(Cc2ccccc2F)c2ccccc21 do in these assays?
Cruzain noTriton: inactive; Cruzain inh Det: inactive

What do the screens show for `COc1cc2ccccc2cc1C(=O)Nc1ccc(Cl)c(-c2nc3ccccc3o2)c1`?
Cruzain noTriton: 3.16µM; Cruzain inh Det: inactive

Results for CC(C)Cn1c(-c2ccco2)csc1=Nc1cccnc1 ?
Cruzain noTriton: 12.6µM; Cruzain inh Det: 15.8µM

How did COC(=O)N1[C@H]2CC[C@@]3(C)C=C(C)O[C@]1(C)C3c1ccccc12 do in these assays?
Cruzain noTriton: inactive; Cruzain inh Det: inactive

What do the screens show for `O=S(=O)(c1cccc(C(F)(F)F)c1)N1CCC(Oc2ccc(-n3cnnn3)cc2)CC1`?
Cruzain noTriton: inactive; Cruzain inh Det: inactive

What do the screens show for `Cc1cccc(N2CCN(S(=O)(=O)c3cc(C(=O)Nc4ccc(Oc5ccccc5)cc4)ccc3F)CC2)c1C`?
Cruzain noTriton: inconclusive; Cruzain inh Det: inactive

How did Cc1ccc(/C=C2/SC(=S)N(CCC(=O)N3CCN(c4ccccc4)CC3)C2=O)cc1 do in these assays?
Cruzain noTriton: inactive; Cruzain inh Det: inactive

How did Cc1ccccc1NC(=O)c1c(C)oc2ccc(O)c(CN3CCN(C)CC3)c12 do in these assays?
Cruzain noTriton: inactive; Cruzain inh Det: inactive

Results for CCc1c(C)sc2c1CCN(C(=O)Nc1cc(Cl)c(OC)cc1OC)C2c1ccccc1 (stereo unspecified) ?
Cruzain noTriton: 6.3µM; Cruzain inh Det: inactive

How did CCOC(=O)c1csc(NC(=O)c2ccc(S(=O)(=O)N(C)C)cc2)n1 do in these assays?
Cruzain noTriton: inactive; Cruzain inh Det: inactive

Results for CCNC(=O)COc1ccc(Br)cc1Cl ?
Cruzain noTriton: inactive; Cruzain inh Det: inactive

How did CNS(=O)(=O)c1cn(CC(=O)Nc2cccc(C(F)(F)F)c2)cc1S(=O)(=O)NC do in these assays?
Cruzain noTriton: inactive; Cruzain inh Det: inactive

What do the screens show for `COc1cccc(-c2cn3c(n2)sc2cc(C(=O)NCc4cccs4)ccc23)c1`?
Cruzain noTriton: inactive; Cruzain inh Det: inactive

Results for COc1ccc2nc(/C=N/NC(=O)[C@H](C)NC(=O)OC(C)(C)C)ccc2c1 ?
Cruzain noTriton: 31.6µM; Cruzain inh Det: inactive

Results for COC(=O)[C@@H]1C[C@@]2(O)[C@@H](O)[C@@H](O)[C@@H](O)C[C@H]2N1Cc1cc(F)ccc1F ?
Cruzain noTriton: inactive; Cruzain inh Det: inactive

What do the screens show for `COc1ccc(NCc2cc3cc4c(cc3n(CC(=O)Nc3ccc(F)cc3)c2=O)OCCO4)cc1`?
Cruzain noTriton: 20µM; Cruzain inh Det: inactive
